Our source for the composite z-score and z-score values is PubChem BioAssay.

Activity calls are given as the source filed them. Unless noted, the rule behind the calls is not given here.

Assay [1] is described as follows: compounds binding Alexa647 anti-His antibody – biochemical, small-molecule microarray, 635 nm fluorescence, artefact control for SMM control protein annotation, primary screen (AID 1128).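 Note: score merges feature fluorescence with signal-to-noise for each printed compound spot.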 The following applies: higher = more signal.
Assay [2] concerns Human papillomavirus type 1a E7 protein (residues 1-88). The experiment in a line: HPV1a E7 small-molecule binders, primary screen, biochemical, small-molecule microarray, residues 1-88, 635 nm (AID 1129). Conditions: small-molecule microarray binding, fluorescence 635 nm; higher = more signal.
Assay [3] deals with Focal adhesion kinase 1 (Homo sapiens) (UniProt Q05397). In words: PTK2 protein binding on printed compound slides – biochemical, small-molecule microarray, 635/667 nm fluorescence, BSA, DTT, primary screen (AID 1130).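 Note: composite of spot emission at 667 nm and signal to noise over triplicate slides.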 Conditions: 635 nm fluorescence, higher = more signal.
Chain of Focal adhesion kinase 1 (Homo sapiens) (Q05397 whole entry, looked up): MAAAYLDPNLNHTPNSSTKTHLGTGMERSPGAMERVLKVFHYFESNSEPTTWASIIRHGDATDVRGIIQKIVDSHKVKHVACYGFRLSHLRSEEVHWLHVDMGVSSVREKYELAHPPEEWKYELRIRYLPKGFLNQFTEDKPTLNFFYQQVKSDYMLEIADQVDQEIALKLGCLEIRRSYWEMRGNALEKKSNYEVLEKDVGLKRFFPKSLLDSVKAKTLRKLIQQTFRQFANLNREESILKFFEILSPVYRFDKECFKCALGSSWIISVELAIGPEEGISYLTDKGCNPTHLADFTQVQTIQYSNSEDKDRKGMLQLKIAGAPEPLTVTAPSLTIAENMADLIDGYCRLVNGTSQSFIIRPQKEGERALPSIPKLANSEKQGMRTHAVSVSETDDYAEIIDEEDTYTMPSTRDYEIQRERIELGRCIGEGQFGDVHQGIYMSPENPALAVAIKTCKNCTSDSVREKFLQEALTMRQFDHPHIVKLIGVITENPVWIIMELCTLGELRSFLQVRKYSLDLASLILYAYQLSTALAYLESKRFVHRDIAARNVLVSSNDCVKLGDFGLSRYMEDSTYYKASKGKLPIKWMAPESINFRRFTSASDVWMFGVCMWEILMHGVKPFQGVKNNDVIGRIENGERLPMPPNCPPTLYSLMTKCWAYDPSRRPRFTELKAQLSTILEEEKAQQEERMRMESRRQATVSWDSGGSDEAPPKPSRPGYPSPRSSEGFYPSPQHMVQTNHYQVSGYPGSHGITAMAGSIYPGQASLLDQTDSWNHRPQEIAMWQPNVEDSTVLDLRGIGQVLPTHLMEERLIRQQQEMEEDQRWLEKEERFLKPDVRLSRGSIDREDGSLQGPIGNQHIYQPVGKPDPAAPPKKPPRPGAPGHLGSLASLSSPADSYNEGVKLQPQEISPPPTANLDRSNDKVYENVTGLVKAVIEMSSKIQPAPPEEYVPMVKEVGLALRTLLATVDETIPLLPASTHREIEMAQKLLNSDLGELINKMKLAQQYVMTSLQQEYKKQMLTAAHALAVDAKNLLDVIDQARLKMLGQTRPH
The subject of assay [4] is Fibrinogen (Alexa647-labelled). In words: Alexa647-fibrinogen binding to printed small molecules – biochemical, small-molecule microarray, 635/667 nm fluorescence, artefact control for SMM control-protein annotation, profiling panel (AID 1131).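 Note: z-score merges 667 nm fluorescence with per-spot signal-to-noise over triplicate slides.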 The following applies: fibrinogen-A647 binding fluorescence, higher = more signal.
The target of assay [5] is Follistatin (Homo sapiens) (UniProt P19883). In words: FST protein binding to printed compounds – biochemical, small-molecule microarray, 635/667 nm fluorescence, primary screen (AID 1132). The following applies: 635 nm fluorescence, higher = more signal.
Chain of Follistatin (Homo sapiens) (P19883 whole entry, looked up): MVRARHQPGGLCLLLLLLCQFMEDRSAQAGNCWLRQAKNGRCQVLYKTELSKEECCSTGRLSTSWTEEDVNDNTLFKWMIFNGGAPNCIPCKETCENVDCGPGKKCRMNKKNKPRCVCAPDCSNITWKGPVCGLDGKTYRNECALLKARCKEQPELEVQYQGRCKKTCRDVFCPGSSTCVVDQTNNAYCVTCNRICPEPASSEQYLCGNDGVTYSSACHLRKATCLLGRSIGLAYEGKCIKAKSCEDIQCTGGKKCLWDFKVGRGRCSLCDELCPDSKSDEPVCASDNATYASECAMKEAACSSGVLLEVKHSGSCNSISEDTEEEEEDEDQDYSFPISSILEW
In assay [6] the target is Fibroblast growth factor 2 (Homo sapiens) (UniProt P09038). The experiment in a line: basic fibroblast growth factor binding to printed compounds – biochemical, small-molecule microarray, 635/667 nm fluorescence, primary screen (AID 1133). The following applies: FGF2, fluorescence 635/667, higher = more signal.
Chain of Fibroblast growth factor 2 (Homo sapiens) (P09038 whole entry, looked up): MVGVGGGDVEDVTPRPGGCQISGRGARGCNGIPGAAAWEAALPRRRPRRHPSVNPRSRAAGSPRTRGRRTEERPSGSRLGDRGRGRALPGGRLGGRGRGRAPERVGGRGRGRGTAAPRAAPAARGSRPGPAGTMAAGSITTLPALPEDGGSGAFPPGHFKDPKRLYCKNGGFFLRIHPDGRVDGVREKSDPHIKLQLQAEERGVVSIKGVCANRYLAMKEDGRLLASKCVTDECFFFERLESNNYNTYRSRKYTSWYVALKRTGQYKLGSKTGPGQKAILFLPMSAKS
Assay [7] is described as follows: JC-1 mitochondrial potential readout, lung cancer cells – cell-based, A549, JC-1 fluorescence, basal, 24 h, 100 nL, profiling panel (AID 1138).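 Note: A549 lung adenocarcinoma cells under basal conditions with no added stimulus; test concentration not given here.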 Conditions: higher = more signal.
The test system of assay [8] is Lefty1. The experiment in a line: Lefty1 protein binding to printed compounds – biochemical, small-molecule microarray, 635/667 nm fluorescence, primary screen (AID 1139). Conditions: fluorescence 635/667, higher = more signal.
The test system of assay [9] is wheat germ agglutinin (Triticum aestivum), Alexa647-labelled. The experiment in a line: Alexa647-WGA lectin binding to printed small molecules – biochemical, small-molecule microarray, 635/667 nm fluorescence, artefact control for SMM control-protein annotation, profiling panel (AID 1140).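 Note: score merges 667 nm feature emission with signal to noise over triplicate slides.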 The following applies: WGA-A647 binding, 635 nm fluorescence, higher = more signal.

In assay [10] the target is Luciferin 4-monooxygenase (Photinus pyralis) (UniProt P08659). In words: inhibition of purified Photinus pyralis luciferase – biochemical, luminescence, purified enzyme, 2006 set, primary screen (AID 1141).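 Note: cell-free assay with purified firefly luciferase at 100 ng per well in PBS; test concentration not given here.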 The following applies: purified firefly luciferase, SteadyGlo luminescence, 30 min; higher = more signal, called active from +8 up or from −8 down.
Chain of Luciferin 4-monooxygenase (Photinus pyralis) (P08659 whole entry, looked up): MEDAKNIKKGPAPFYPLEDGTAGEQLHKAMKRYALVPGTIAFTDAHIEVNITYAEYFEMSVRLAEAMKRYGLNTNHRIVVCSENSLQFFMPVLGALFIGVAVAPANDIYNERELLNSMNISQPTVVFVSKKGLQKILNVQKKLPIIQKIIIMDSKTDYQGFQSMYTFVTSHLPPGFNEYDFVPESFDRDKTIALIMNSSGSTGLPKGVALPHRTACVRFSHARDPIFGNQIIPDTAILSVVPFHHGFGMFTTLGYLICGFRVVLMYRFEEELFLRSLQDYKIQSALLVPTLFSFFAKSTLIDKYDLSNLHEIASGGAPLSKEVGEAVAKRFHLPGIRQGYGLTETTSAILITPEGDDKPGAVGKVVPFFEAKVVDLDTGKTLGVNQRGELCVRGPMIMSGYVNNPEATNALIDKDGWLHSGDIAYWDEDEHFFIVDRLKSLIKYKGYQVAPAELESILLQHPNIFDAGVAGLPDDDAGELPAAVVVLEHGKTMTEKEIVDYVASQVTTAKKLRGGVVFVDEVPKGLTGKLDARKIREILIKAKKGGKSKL
In assay [11] the test system is Wnt5a (protein binding on small-molecule microarray). The experiment in a line: small molecules binding Wnt5a protein – biophysical, small-molecule microarray, 635/667 nm fluorescence, primary screen (AID 1142).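 Note: fluorescence read at 667 nm with signal to noise per printed feature.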 Conditions: 635 nm fluorescence, higher = more signal.
Assay [12] in a line: ATP-based viability of Huh7 replicon cells – cell-based, CellTiter-Glo luminescence, basal, 48 h, cytotoxicity control for HCV replication inhibitor project, primary screen (AID 1143).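 Note: Huh7 hepatoma cells carrying a hepatitis C replication reporter with no stimulus; test concentration not given here.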 Conditions: higher = more signal, called active from +8 up or from −8 down.
Assay [13] in a line: Pseudomonas biofilm growth suppression – PAO1 strain, BacTiter-Glo luminescence, LB-PBS, primary screen (AID 1144). Conditions: P. aeruginosa PAO1 biofilm, 12 h, higher = more signal.
Assay [14] in a line: basal CRE-LacZ reporter activity in PC12 – cell-based, unstimulated, primary screen (AID 1145). The following applies: no forskolin, luminescence, 4.5 h, higher = more signal, called active from +8 up or from −8 down.
A short description of assay [15]: forskolin-driven CRE-LacZ activity in PC12 – cell-based, CRE-LacZ reporter, forskolin-stimulated, primary screen (AID 1146).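 Note: PC12 cells with 6xCRE LacZ reporter stimulated by forskolin 10 µM; beta-galactosidase reporter signal reflecting CREB driven transcription.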 The following applies: luminescence, 4.5 h, higher = more signal, called active from +8 up or from −8 down.
The target in assay [16] is Streptavidin (Streptomyces avidinii) (UniProt P22629). In words: compounds binding control protein streptavidin – biophysical, small-molecule microarray, 635/667 nm fluorescence, artefact control for SMM compound annotation, primary screen (AID 1147).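 Note: signal reflects streptavidin binding to arrayed compounds as a control protein.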 Conditions: higher = more signal.
Chain of Streptavidin (Streptomyces avidinii) (P22629 whole entry, looked up): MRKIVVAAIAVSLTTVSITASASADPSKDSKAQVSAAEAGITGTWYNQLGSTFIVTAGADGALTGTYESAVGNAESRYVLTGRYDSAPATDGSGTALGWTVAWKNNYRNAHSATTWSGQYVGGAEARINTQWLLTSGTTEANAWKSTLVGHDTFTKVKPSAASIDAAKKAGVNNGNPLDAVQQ
Assay [17] can be described thus: probe aInhba binding on compound microarray – biochemical, small-molecule microarray, 635/667 nm fluorescence, primary screen (AID 1148).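 Note: score merges 667nm spot fluorescence with signal-to-noise for antibody binding to printed compounds.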 The following applies: higher = more signal.
Assay [18] concerns the target Torsin-1A (Homo sapiens) (UniProt O14656). The experiment in a line: TOR1A wild-type binding on microarray – cell lysate, small-molecule microarray, lysate, 635/667 nm, primary screen (AID 1149). Conditions: COS7 hTOR1A-WT lysate, 635 nm fluorescence, higher = more signal.
Assay [19] shares this target. The experiment in a line: torsin A mutant lysate binding on microarrays – cell lysate, small-molecule microarray, COS7 lysate, 635/667 nm fluorescence, primary screen (AID 1150).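 Note: score pools 667 nm emission and signal to noise measuring lysate protein binding.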 The following applies: COS7 hTOR1A mutant lysate, 635 nm fluorescence, higher = more signal.
The test system of assay [20] is Sonic hedgehog protein (Shh). In words: Sonic hedgehog microarray binding compounds – biochemical, small-molecule microarray, 635/667 nm fluorescence, primary screen (AID 1151).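 Note: Shh protein binding to compounds spotted on small-molecule microarray slides; score combines spot fluorescence intensity with signal-to-noise across triplicate slides.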 Conditions: 635 nm fluorescence, higher = more signal.

Chain of Torsin-1A (Homo sapiens) (O14656 whole entry, looked up): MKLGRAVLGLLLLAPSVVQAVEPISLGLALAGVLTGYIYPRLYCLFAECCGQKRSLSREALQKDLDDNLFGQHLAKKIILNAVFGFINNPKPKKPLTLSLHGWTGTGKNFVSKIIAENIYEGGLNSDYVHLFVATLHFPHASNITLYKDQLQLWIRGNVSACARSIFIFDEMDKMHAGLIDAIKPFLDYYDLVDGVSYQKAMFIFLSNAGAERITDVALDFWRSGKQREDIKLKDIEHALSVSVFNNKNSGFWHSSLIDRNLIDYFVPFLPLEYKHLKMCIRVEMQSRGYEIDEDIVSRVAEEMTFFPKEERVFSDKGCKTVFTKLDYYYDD

As to `COc1ccc(C#C[C@@H]2C=C[C@H](OC(C)=O)[C@@H](COC(C)=O)O2)cc1`, the composite z-score in assay [1] amounted to 1.01; in [2] it was 0.282; in [3], 0.0919; in [4], 0.0177; in [5], 0.567; in [6], 0.183. Further, the composite z-score in assay [8] came out at 0.649; in assay [9], 0.217; in assay [11] it was 0.392; in assay [16], 0.271; in [17] it was 0.0442; in assay [18], 0.244. Moreover, the composite z-score was 0.267 in [19] and 0.882 in [20]. Besides, the z-score in assay [7] was 0.0859; in assay [10], -1.06 (inactive); in assay [12], -3.46 (inactive); in [13], 0.132 (inactive); in assay [14] it was 0.291 (inactive); in assay [15], 1.08 (inactive).
For `C[C@@H]1CC[C@H]2C(=O)O[C@@H](COc3ccc(C(C)(C)C)cc3)CN2[C@@H]1c1ccc(Br)cc1`, the composite z-score was 2.71 in assay [1]; -0.741 in assay [2]; 0.225 in assay [3]; 0.172 in assay [4]; -0.0473 in assay [5]; -0.62 in assay [6]. In addition, the composite z-score in assay [8] is -0.255; in assay [9] it was -0.383; in [11], -0.176; in assay [16] it was -0.259; in [17] it was -0.0987; in [18], -0.351. Moreover, the composite z-score in [19] is -0.188; in assay [20], -0.445. The z-score in assay [7] was 0.841; in assay [10] it was -0.864 (inactive); in assay [12] it was 0.301 (inactive); in assay [13] it was 0.256 (inactive); in assay [14], 0.764 (inactive); in assay [15] it was 0.403 (inactive).
`COC(=O)CC=C[C@@H](C)[C@@H](C=NO[C@@H](C)c1cc(-c2c(C)cc(C)cc2C)no1)NS(=O)(=O)c1ccc(C)cc1`: the composite z-score in assay [1] was -1.02; in assay [2] it was -0.888; in assay [3], -0.0927; in [4] it was -0.494; in [5], -1.58; in [6] it was -1.44. Moreover, the composite z-score in assay [8] was -1.55; in assay [9] it was -0.665; in [11] it was -0.475; in assay [16], -0.195; in assay [17], -0.261; in assay [18] it was -1.05. Moreover, the composite z-score in assay [19] was -1.32; in [20], -1.63. For the same compound, the z-score in assay [7] was -0.0778; in assay [10], 1.14 (inactive); in [12] it was -2.83 (inactive); in assay [13], 0.054 (inactive); in assay [14], 4.2 (inactive); in [15], 0.0267 (inactive).
`COC(=O)CC=C[C@@H](C)[C@@H](C=NO[C@@H](C)c1cn([C@H](CO)Cc2ccccc2)nn1)OC`: the composite z-score in [1] is 2.93; in [2], 0.168; in assay [3], -0.0296; in assay [4], 0.578; in assay [5], 0.293; in [6] it was 0.411. In addition, the composite z-score is 0.579 in assay [8]; 0.084 in [9]; -0.251 in assay [11]; 0.303 in assay [16]; -0.128 in assay [17]; 0.652 in assay [18]. The composite z-score in assay [19] stood at 0.278; in [20], 0.469. Also, the z-score in assay [7] is 0.269; in assay [10], -2.11 (inactive); in [12], -0.323 (inactive); in [13], -0.54 (inactive); in [14] it was 0.597 (inactive); in [15], 0.0826 (inactive).
`C#CCCCON=C1[C@H]2CCn3c(=O)n(-c4ccccc4)c(=O)n3[C@H]2[C@H](O)[C@@H]2O[C@H]12`: the composite z-score in assay [1] came to 0.303; in assay [2] it was 0.875; in assay [3], 0.093; in assay [4] it was 0.436; in assay [5] it was 0.295; in [6] it was 0.27. In addition, the composite z-score was 0.66 in assay [8]; 0.107 in [9]; 0.0823 in assay [11]; -0.126 in [16]; -0.23 in [17]; 0.494 in assay [18]. For the same compound, the composite z-score in assay [19] was 1.27; in assay [20], 0.504. The z-score in [7] was 0.94; in [10], -1.32 (inactive); in assay [12], -0.146 (inactive); in [13] it was 0.423 (inactive); in [14], -0.112 (inactive); in assay [15], 0.462 (inactive).
